# Lassa entry inh – qHTS for Inhibitors of binding or entry into cells for Lassa Virus; Lassa virus pseudotype entry inhibition, cell reporter; Potency, µM (highest dose often 37.9 µM), inactives show top-dose activity change, negative = inhibition, actives largely listed as inhibitors; 300,000 compounds, 1.2% hits; calls by dose curve; tested in HEK293 cells; further: nearly all actives have a fitted effect of over 50% in size
# Vaccinia mCherry – qHTS for Stage-Specific Inhibitors of Vaccinia Orthopoxvirus: mCherry Reporter Primary qHTS; 310,000 compounds, 0.63% hits; Vaccinia virus mCherry reporter infection, fluorescence; Potency, µM (doses to about 36.5 µM), without a hit: top-dose activity change, negative = inhibition, actives largely listed as inhibitors; calls by dose curve; tested in A549 cells; further: nearly all actives have a fitted effect of over 35% in size
# Marburg entry inh – qHTS for inhibitors of binding or entry into cells for Marburg Virus. 300,000 compounds, 1.8% hits. AID 540276, 2011. Marburg virus pseudotyped entry inhibition, cell reporter. Potency, µM (top dose mostly 37.8 µM), without a hit: at the highest dose activity change, negative = inhibition, actives largely listed as inhibitors; calls by dose curve; tested in HEK293 cells
# Vaccinia Venus – qHTS for Stage-Specific Inhibitors of Vaccinia Orthopoxvirus: Venus Reporter Primary qHTS; Vaccinia virus Venus reporter expression, fluorescence; Potency, µM (titrated, usually from 36.5 µM), inactives show at the top dose activity change, negative = inhibition, most hits filed as inhibitors; 330,000 compounds, 0.46% hits; calls by dose curve; tested in A549 cells; further: nearly all actives have a fitted effect of over 30% in size
# HCV inh – qHTS Assay for Inhibitors of Hepatitis C Virus (HCV); Huh7.5.1 HCVcc-Cre infection, luciferase reporter, 44 h; Potency, µM (highest dose often 41.8 µM), for the others: top-dose activity change, negative = inhibition, usual class: inhibitors; 340,000 compounds, 3.4% hits; active means well fitted inhibition curve with a large enough effect; inconclusive means small, poorly fitted or top-dose-only effect, or another doubt; inactive means no such curve, though single readings can be large or run the other way
#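 1,000 cells/well; 4 h culture; + compound; + HCVcc-Cre (~0.5 moi); 44 h; luciferase substrate, RT 15 min; read 15 sec.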
# * hit, by the source's call; i = inactive; ? = inconclusive; nt = not tested or not shown; ! = not confirmed by another sample; [ ] = remark or other dose. An excerpt weighted towards active compounds, which were near 4.6% of everything screened. On the % scale 0 is the no-effect control and ±100 the full control effect; potency means the concentration at half of the fitted maximal effect.
SMILES,Lassa entry inh,Vaccinia mCherry,Marburg entry inh,Vaccinia Venus,HCV inh
CCN1C(=O)[C@H]2[C@H]3CN=C(SC)N3[C@@](Cc3ccccc3)(C(=O)OC)[C@H]2C1=O,nt,i,nt,9.4%,0.562µM*
O=C1c2ccccc2CCCC12N=NCC2c1cccc2ccccc12 (centres undefined),0.9%,nt,?,nt,2.82µM*
Cc1oc2ncn(C)c(=O)c2c1C(=O)Nc1ccc(F)cc1,-27.1%[46.1 µM],-2.1%,3.6%[46.1 µM],11.2%,nt
COC(=O)c1ccc(NC(=O)CSc2ccc(-c3sc(-c4ccccc4)nc3C)nn2)cc1,?,-6.2%[7.34 µM],nt,-2.8%[7.34 µM],nt
COc1ccc(NC(=O)COc2ccc(-n3cnnn3)cc2)cc1OC,3.9%,-20.6%,1.8%[46.1 µM],-1.3%,?
COc1ccc(OC)c(-c2cc(C(=O)Nc3ccc(C)c(C)c3)no2)c1,29.4%[46.1 µM],-12.2%,-18.3%[46.1 µM],-0.3%,nt
COc1cc(NC(=O)c2c(OC)cccc2OC)ccc1NC(=O)c1cc2ccccc2o1,-19.7%[46.1 µM],?,?,?,25.1µM*
NC(=O)CCN1CCN(CCOC2Cc3cc(Cl)ccc3Sc3ccccc32)CC1 (centres undefined),?,-9.6%,?,?,11.2µM*
Brc1ccc2[nH]c3nc(SCCN4CCOCC4)nnc3c2c1,0.501µM*,-4.2%,?,-15.2%,-15.3%
CCCc1cc(=O)[nH]c(SCC(=O)c2[nH]c(C)c(C(=O)OCC)c2C)n1,8.6%,-9.4%,-30.4%,3.9%,11.2µM*
COc1ccc(-c2c(C)nn3c(-c4ccccc4)cc(C)nc23)cc1,nt,9.8%,nt,-2.7%,11.2µM*
CCn1c(-c2nonc2N)nc2cnc(Oc3cccc(NC(=O)c4ccc(OCCN5CCOCC5)cc4)c3)cc21,19.9µM*,nt,nt,nt,nt
COc1ccc(Nc2cc(Nc3ccc(OC)cc3)ncn2)cc1,-7.6%[46.1 µM],3.0%,8.6%[46.1 µM],-9.0%,15.8%
CN1CCN(C(=O)c2ccccc2N(Cc2ccccc2)S(=O)(=O)c2ccccc2)CC1,-20.5%,nt,?,nt,-7.0%
COc1ccc(Cc2nc(C(=O)Nc3ccc(F)cc3)cs2)cc1,-5.0%,-17.7%,-23.9%[46.1 µM],?,10µM*
CCN(CC)S(=O)(=O)c1cc(NC(=O)Cc2ccc(S(=O)(=O)N3CCOCC3)s2)ccc1Cl,nt,nt,nt,nt,10µM*
CC(C)COCc1ccc(O)c2ncccc12,?,10µM*,?,?,2.82µM*
COc1cc(OC)c(C#N)c(S(=O)(=O)Cc2ccccc2)c1,-2.2%,i,16.4%,-21.3%,0.0%
N#Cc1c(-c2ccccc2)no[n+]1[O-],nt,nt,11.2µM*,nt,nt
COc1ccc(N2CCN(C(=O)c3cc(NC(C)=O)c4c(c3)ncn4CCc3ccccn3)CC2)cc1,nt,i,nt,-4.7%,nt
Fc1cc(F)c2ncc3c(-c4ccccc4)nn(-c4cccc(Cl)c4)c3c2c1,7.5%[46.1 µM],4.5%,16.6%[46.1 µM],8.0%,nt
CCN(C[C@H]1N[C@@](CC)(C(=O)OC)[C@H]2C(=O)N(Cc3ccccc3)C(=O)[C@@H]12)C(=O)NC(C)C,nt,i,nt,-9.8%,6.31µM*
Cc1ccc(NC(=O)N2CCN(Cc3nc4ccc(C)cc4o3)CC2)c(Cl)c1,-8.5%[46.1 µM],-3.6%,nt,-9.9%,nt
COC(=O)[C@@H]1CC[C@H](C)[C@@H](c2ccc(C)cc2)N1C(=O)c1ccc(C=NOC[C@H]2O[C@H](c3ccccc3)C=C[C@H]2Oc2ccc(OC)cc2)cc1,nt,nt,-6.6%[14.2 µM],nt,nt
COc1cc(/C=C(\C#N)c2nc3ccccc3[nH]2)c([N+](=O)[O-])cc1OCc1ccccc1,?,nt,?,-12.2%,7.08µM*
SMILES,Lassa entry inh,Vaccinia mCherry,Marburg entry inh,Vaccinia Venus,HCV inh
COc1ccccc1NC(=O)Cn1c(C)cc(=O)c2cccc(OC)c21,-19.2%,?,?,?,?
O=C(COC(=O)c1cc([N+](=O)[O-])ccc1N1CCOCC1)c1ccccc1,-14.8%[46.1 µM],-17.1%,17.9%,-15.1%,?
CC1=Nc2cc(Cl)ccc2Oc2ccccc21,-6.4%,-0.5%,1.8%[46.1 µM],-1.5%,-2.5%
COc1ccccc1N1CCN(Cc2cc(C)c(C)cc2O)CC1,-7.2%,i,?,-3.2%,?
Cc1nc(N2CCN(C(=O)c3cccs3)CC2)c2c3c(sc2n1)CCCC3,?,?,-2.8%[46.1 µM],?,11.2µM*
COc1cc(-c2ccc(C(F)(F)F)cn2)cc2c1OCCN(S(=O)(=O)C[C@]13CC[C@H](CC1=O)C3(C)C)C2,nt,-6.2%,nt,-0.2%,nt
CC1Cc2cc(S(=O)(=O)CCC(=O)Nc3cccc(F)c3)ccc2N1C(=O)C1CC1 (centres undefined),-16.0%[46.1 µM],-4.5%,nt,-9.9%,nt
CCOC(=O)[C@@H](C)c1nc2ccccc2[nH]c1=O,nt,nt,7.5%,nt,nt
CCN(c1ccccc1)S(=O)(=O)c1ccc(N2CCN(c3ccc(OC)cc3)CC2)nc1,nt,nt,nt,nt,7.0%
C=CCNC(=S)N/N=C/c1cn(C)c2ccccc12,15.1%,-24.7%,?,?,35.5µM*
CC1CCCC(C)N1CC(O)COCc1ccccc1 (centres undefined),-28.9%[46.1 µM],-17.3%,6.31µM*,-16.5%,8.4%
Nc1c2ccccc2nc2ccccc12,?,?,?,10µM*,5.01µM*
CC(=O)c1c(C)n(-c2cccc(Cl)c2)c2ccc(OC(=O)c3ccccc3)cc12,1.7%[46.1 µM],-5.5%,nt,-4.1%,nt
COc1ccc(CCNC(=O)c2ccc(CS(=O)(=O)c3ccc(Cl)cc3)o2)cc1OC,25.9µM*,nt,14.6µM*,nt,12.6µM*
O=C(c1ccccc1)N1CCN(C(=O)c2nn3c(C(F)(F)F)cc(-c4ccccc4)nc3c2Br)CC1,-33.3%[46.1 µM],-15.6%,?,-8.0%,?
CCC12CN3CC(CC)(CN(C1)C3c1ccc(OCc3ccccc3)cc1)C2=O (centres undefined),7.7%[46.1 µM],-6.5%,5.7%[46.1 µM],-0.2%,nt
O=C(CCN1CCN(Cc2ccccc2)CC1)NNC(=O)Nc1cccc(Cl)c1,-10.3%[46.1 µM],-15.3%,0.2%[46.1 µM],-28.2%,-9.7%
COC[C@@H](OC(C)=O)[C@H]1OCc2ccccc2[C@@H]1C=Cc1ccccc1,nt,nt,14.2%[14.2 µM],nt,nt
COc1ccccc1/C=N/NC(=Nc1ccc(C)cc1)c1nc2ccccc2s1,nt,nt,5.8%,nt,nt
CN(C)CCCN(C(=O)c1ccco1)c1nc2ccc(Cl)cc2s1,?,-17.4%,?,?,25.1µM*

# Source: PubChem BioAssay
